We go through 27 molecules from PubChem BioAssay (NCATS).

Each structure is given as a SMILES string. Inconclusive results are not listed. Values without a mark were called inactive. The source made the active and inactive calls. Calls come from the whole dose curve; as a rule, active = well fitted curve in the direction sought with a large enough effect; inconclusive = small, poorly fitted or top-dose-only effect, or another doubt; inactive = no such curve, though single readings can be large; an effect the other way counts as inactive or inconclusive.

Assay [1] in a line: Primary qHTS for inhibitors of nuclear receptor binding SET domain protein 2 (NSD2) in an isogenic RCH-ACV NSD2 p.E1099K mutant (9B) (AID 1645876). (In general: qHTS replaces the single test concentration by a dilution series.)
Assay [2] in a line: Primary qHTS for inhibitors of nuclear receptor binding SET domain protein 2 (NSD2) in an RCH-ACV wild type WT cells (2C) (AID 1645877).
% is set by controls: 0 for no effect and ±100 for the full control effect; potency is the fitted concentration of half-maximal effect.
Note: nearly all actives have a fitted effect of over 70% in size.

Regarding `CC1OC2OC(=O)C3(C)CC4=C(CO)C5=C(CC(=O)C4(C)C(C1=O)C23)C(C)(C)OC(=O)C5` (stereo not given), the Potency entry in assay [1] and in assay [2] was “inactive” each time.
Consider `C=C(C)C1CCC(C)C12CC(O)C1(C)OC1C2OC(=O)C(N)CCC(=O)O` (stereo not given), for which the Potency entry in assay [1] and in assay [2] was “inactive” each time.
As to `CO[C@H]1/C=C/[C@@](C)(O)/C=C/C(=O)O[C@H](C)[C@@H](C)CC/C=C/1C`, the Potency in assay [1] is 14200 nM (active).
Turning to `C=CC1C(OC2OC(CO)C(O)C(O)C2O)OC=C2C(=O)N3C(C(=O)O)Cc4c([nH]c5ccccc45)C3CC21` (stereo not given), the Potency entry in assay [1] and in assay [2] was “inactive” in each case.
`CC(=O)N[C@H]1[C@H](O[C@H]2CC[C@@]3(C)C(CC[C@]4(C)C3CC=C3[C@@H]5CC(C)(C)CC[C@]5(C(=O)OC5OCC(O)C(O)C5O)CC[C@]34C)C2(C)C)O[C@H](COC2OC(C)C(O)C(OC3OC(C)C(O)C(O)C3O)C2O)[C@@H](O)[C@@H]1O` (stereo not given in full): the outcome in assay [1] was “inactive [at 9.23 µM]”. In addition, in assay [2], the activity change, negative = cell killing was 1.82% [at 9.23 µM].
As to `Cc1ccccc1CN1C2=NCCN2C(=O)C2=C1CCN(Cc1ccccc1)C2`, the Potency entry in assay [1] and in assay [2] was “inactive” each time.
As for `COc1c2c(c(C)c3c1C(=O)OC3)O[C@@]1(C)CCC3(C(C)(C)O)OC(=O)CC[C@]3(C)[C@H]1C2` (stereo not given in full), the Potency result in assay [1] and in assay [2] was “inactive” in each case.
Consider `C=C1C(=O)O[C@H]2[C@H]1CC/C(C)=C/CC[C@@]1(C)O[C@@H]21`, for which the Potency in assay [1] was 25800 nM (active).
Turning to `CC1(C)CC[C@]2(C(=O)O)CC[C@]3(C)C(=CCC4[C@@]5(C)C[C@@H](O)[C@H](O)C(C)(C)C5CC[C@]43C)C2C1` (stereo not given in full), the Potency entry in assay [1] and in assay [2] was “inactive” throughout.
Consider `COc1cc(C)c(C(=O)Oc2cc(C)c(C(=O)Oc3cc(C)c(C(=O)NC(C)C(=O)O)c(O)c3)c(O[C@@H]3O[C@H](CO)[C@@H](O)[C@H](O)[C@H]3OC(C)=O)c2)c(OC)c1` (stereo not given in full), for which the Potency result in assay [1] and in assay [2] was “inactive” in each case.
Consider `CC1(C)CCC[C@]2(C)[C@H]3CC(=O)O[C@]3(C)CC[C@@H]12`, for which the Potency entry in assay [1] is “inactive”.
In the case of `CC1=CC(=O)[C@]2(O[C@@H]3O[C@@H](C)[C@H](O)[C@@H](O)[C@H]3OC(=O)/C=C/c3ccccc3)C=CO[C@@H](O[C@@H]3O[C@H](CO)[C@@H](O)[C@H](O)[C@H]3O)[C@H]12`, the Potency entry in assay [1] and in assay [2] was “inactive” each time.
As to `CC(=O)N[C@@H](CCCCN)C(=O)N(C)[C@@H](CC(C)C)C(=O)N[C@H](C(=O)N(C)[C@@H](Cc1ccccc1)C(=O)N[C@H](Cc1ccccc1)C(N)=O)C(C)C`, the outcome in assay [1] and in assay [2] was “inactive [at 4.96 µM]” in each case.
Consider `C[C@@H]1N[C@H]2N(C1=O)c1ccccc1[C@@]2(O)C[C@@H]1C(=O)N[C@@H](C)c2nc3ccccc3c(=O)n21`, for which the Potency result in assay [1] and in assay [2] was “inactive” in each case.
On to `C/C=C(\C)C(=O)O[C@@H]1CC2[C@@H](CC=C3C[C@@H](O[C@H]4C[C@H](OC)[C@H](O[C@H]5C[C@H](OC)[C@H](O[C@@H]6O[C@H](C)[C@@H](O[C@H]7C[C@H](OC)[C@H](O[C@@H]8O[C@H](CO)[C@@H](O)[C@H](O)[C@H]8O)[C@@H](C)O7)[C@H](OC)[C@H]6O)[C@@H](C)O5)[C@@H](C)O4)CC[C@@]32C)[C@@]2(O)CC[C@H](C(C)=O)[C@@]12C` (stereo not given in full), for which, in assay [1], the activity change, negative = viability loss was -8.77% [at 9.23 µM]. Besides, the activity change, negative = cell killing in assay [2] is -12.6% [at 9.23 µM].
The matching figures for `CC1(C)CC[C@]2(C(=O)O[C@@H]3O[C@H](CO)[C@@H](O)[C@H](O)[C@H]3O)CC[C@]3(C)C(=CCC4[C@@]5(C)CC[C@H](O[C@@H]6O[C@H](C(=O)O)[C@@H](O)[C@H](O)[C@H]6O)[C@@](C)(CO)C5CC[C@]43C)C2C1` (stereo not given in full): 3.1% [at 9.23 µM] and 4.55% [at 9.23 µM].
For the molecule `CC(C)C1=CC2C(CC[C@]2(C)O)[C@](C)(O)CC1` (stereo not given in full), the Potency result in assay [1] and in assay [2] was “inactive” throughout.
Consider `C[C@@H]1C[C@@H]2O[C@H]2/C=C\C=C\C(=O)Cc2c(Cl)c(O)cc(O)c2C(=O)O1`, for which the Potency was 1010 nM (active) in assay [1] and 450 nM (active) in assay [2].
For `COc1ccc(CNC(=O)c2cc(-c3cncc(C)c3)ncc2-c2nccs2)nc1OC`, in that order: “inactive” and “inactive”.
For the molecule `CC(C)CNCc1ccc(-c2ccccc2S(=O)(=O)N2CCCC2)cc1`, the Potency entry in assay [1] was “inactive”.
With `COc1ccc(-c2c(-c3cc(C(=O)O)ccn3)ncn2C)cc1`, the Potency entry in assay [1] and in assay [2] was “inactive” each time.
In the case of `CC12CCC(C(OC3OC(COC4OCC(O)(CO)C4O)C(O)C(O)C3O)C1)C(C)(C)O2` (stereo not given), the Potency result in assay [1] and in assay [2] was “inactive” in each case.
For `CCCCNc1ncc2c(-c3ccc(F)cc3)nn(CC3CCC(N)CC3)c2n1` (stereo not given), the Potency was 2240 nM (active) in assay [1] and 1620 nM (active) in assay [2].
Turning to `CC1(C)CCC2(C(=O)OC3OCC(O)C(O)C3O)CCC3(C)C(=CCC4C5(C)CC(O)C(OC6OC(COC7OCC(O)C(O)C7O)C(O)C(O)C6O)C(C)(C)C5CCC43C)C2C1` (stereo not given), the activity change, negative = viability loss in assay [1] is -10.4% [at 9.23 µM]. The activity change, negative = cell killing in assay [2] was -0.57% [at 9.23 µM].
As to `CC[C@H]1OC(=O)[C@H](C)[C@@H](O[C@H]2C[C@@](C)(OC)[C@@H](O)[C@H](C)O2)[C@H](C)[C@@H](O[C@@H]2O[C@H](C)C[C@H](N(C)C)[C@H]2O)[C@](C)(O)C[C@@H](C)C(=O)[C@H](C)[C@H]2OC(=O)O[C@@]21C`, the Potency result in assay [1] and in assay [2] was “inactive” each time.
Take `COc1ccc(C[C@H](N)C(=O)N[C@@H]2[C@H](O)[C@H](n3cnc4c(N(C)C)ncnc43)O[C@@H]2CO)cc1`: the Potency in assay [1] is 325 nM (active); in assay [2], 205 nM (active).
The matching figures for `C=C1C(OC(=O)/C(C)=C\C)[C@@]23CCC4[C@@](C)(CCC[C@@]4(C)C(=O)O)C2CC[C@H]1C3OC(C)=O` (stereo not given in full): “inactive” and “inactive”.
